The whole screen tested about 290,000 compounds, of which about 3,000 (1%) were called active. Rule as the data show it: active = inhibition mostly above about 36% (no sharp cut-off); inactive = mostly below about 34%. The list comes from a sample in which actives are over-represented; it also holds similar structures and randomly drawn compounds.
Experiment: NOD1 signaling inhibitors, primary screen, cell-based, luminescence, uHTS (AID 1578);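 also: HEK-293T reporter cells stimulated with the NOD1 agonist gamma-tri-DAP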
Settings: NOD1-driven NF-kB luciferase reporter cells, at 4 µM, stronger effect = higher value

inhibition, active:
O=NN(CCc1ccncc1)c1ccc(OCc2ccccc2)cc1 43.7%, COc1ccc(-c2nc(N3CCC(C)CC3)[nH]c(=O)c2C#N)cc1 73.1%, O=C(O)c1ccc(N/N=C/c2ccc3c(c2)OCO3)cc1 80.4%, O=C(Nc1nc2ccc(F)cc2s1)c1ccccn1 107%, Clc1cccc(CN2CCc3c([nH]c4ccccc34)C2)c1 73.3%, O=C1NC(=S)S/C1=C\C=C\c1ccc([N+](=O)[O-])o1 39.6%, C=CCn1c(SCCOc2ccc(OC)cc2)nnc1C(C)NC(=O)Cc1ccc(OC)cc1 (stereo not given) 74.9%, Cc1ccc(CS(=O)(=O)CCC(=O)NCCN2CCCCC2C)cc1 (stereo not given) 96.5%, CCc1ccc(C(C(=O)NC2CCCC2)N(C(=O)/C=C/C(=O)Nc2cc(C)on2)c2ccccc2C)cc1 (stereo not given) 76.7%, CC(C)(C)c1ccc(C(=O)Nc2ccc(CC(=O)O)cc2)o1 76.3%, Cc1ccccc1OCc1nc2ccccc2c(=O)n1/N=C/c1cccc([N+](=O)[O-])c1 80.1%, Cn1c(-c2ccccc2)cnc1SCC(=O)N1CCCCC1 32%, O=C(CCl)c1ccc2c(c1)CCN2C(=O)C1CC1 76.4%, CN(C(=O)COC(=O)/C=C/c1cccc([N+](=O)[O-])c1)C1CCS(=O)(=O)C1 (stereo not given) 61.3%

inhibition, inactive:
O=C(Nc1ccc([N+](=O)[O-])cn1)c1ccc2c(c1)OCO2 -49.4%, COc1ccc(OCc2cccc(C(=O)NN)c2)cc1 38.9%, COc1ccc(/C=N/Nc2nncc3ccccc23)cc1 0.2%, O=C(c1cc(-c2ccc(F)cc2)on1)N1CCCCCC1 -53.7%, Cc1[nH]c(=S)c(C#N)c(-c2ccco2)c1C(=O)N(C)C -29.8%, O=C(CCCN1C(=O)/C(=C\c2cccs2)SC1=S)Nc1cc([N+](=O)[O-])ccc1O 26.3%, O=C(NCc1ccccc1OC(F)(F)F)C1CCC(=O)N(CCc2ccccn2)C1 (stereo not given) -25.8%, O=C(N/N=C/c1ccccc1Br)C1CC1 -25.3%, CCCN1C(=O)/C(=C/c2c(N3CCNC(=O)C3CC(=O)OCC)nc3c(C)cccn3c2=O)SC1=S (stereo not given) -1%, CC(=O)c1cccc(OCC(O)CNCC2CCCCC2)c1 (stereo not given) -5.6%, O=C(CCN1C(=O)[C@@H]2Cc3ccccc3CN2C1=O)NCc1ccc(Cl)cc1 -7.8%, CC(C)c1[nH]c(=O)c(C#N)c2c1COC(C)(C)C2 -18.6%, O=C(CCSc1ccccc1)NCCSCc1ccccc1 -33.8%, Cc1cc(C)cc(OCC(=O)Nc2ccc(CN3CCCCC3)cc2)c1 -37.6%, CCOC(=O)c1sc(-c2ccc(F)cc2)cc1N -18.5%, CCCC(C)c1nc(C(N)=O)c2[nH]c(=O)n(-c3ccc(OC)c(OC)c3)c2n1 (stereo not given) -11.9%, Cc1ccc(C)c(OCC(O)CNC2CCCC2)c1 (stereo not given) -40.4%, CCOC(=O)CSC1=NN2CCS(=O)(=O)N=C2S1 -12.9%, Nc1nc(Nc2ccc(Cl)cc2)nc2ccccc12 24.4%, CCOC(=O)C1=C(C)N(c2ccccc2)C(=O)NC1c1cccc([N+](=O)[O-])c1 (stereo not given) -25.4%, Cc1cc(C(=O)NC2CCCN(Cc3ccccc3F)C2)no1 (stereo not given) -19.1%, CCc1ccccc1NC(=O)c1cc(-c2ccc(OC)cc2)on1 -2%, Cc1c(C)c2c(OCC(=O)N3CCC(C(=O)O)CC3)cc3c(c2oc1=O)CCC(C)(C)O3 -8.2%, CN(C(=O)CSc1ccccc1C(=O)O)C1CCCCC1 -26.5%, Oc1cc2c(cc1CN1CCN(c3cccc(C(F)(F)F)c3)CC1)CCC2 19.7%, O=C(CN1CCN(S(=O)(=O)c2ccc(Cl)cc2)CC1)c1ccc(O)c(O)c1 -30.9%, CCC(=O)Nc1nc2c(s1)COc1ccccc1-2 8.2%, O=C(Nc1ccc(Cl)cc1)Nc1nnc(-c2ccncc2)s1 67.3%, C#CCNC(=O)C1=C[C@@H](c2cn(C(C)=O)c3ccccc23)C[C@@H](OCc2ccc(CO)cc2)O1 -23.5%, COc1ccc(CC(=O)OCC(=O)NCCc2ccccc2)cc1OC -25.2%, O=C(CCn1c2c(c3ccccc31)CCCC2)NNC(=O)c1ccccc1Cl -15.4%, COc1cc(C(=O)Nc2sc(C)c(C)c2C(=O)O)cc(OC)c1OC -18.1%, Cc1ccc(S(=O)(=O)N2CCOC23CCN(C(=O)c2ccc(Cl)cc2Cl)CC3)cc1 -26.1%, Cc1ccc(CNC(=O)CCS(=O)(=O)c2cc3c(cc2Cl)NC(=O)CO3)cc1 -6.8%, COc1ccccc1/C=C/C(=O)c1ccccc1 -6.9%, Cc1ccsc1/C=N/N1CCOCC1 -33.4%, CCCCCNC(=O)c1c[nH]c2ccc(S(=O)(=O)N3CCC4(CC3)OCCO4)cc2c1=O -39.2%, Cc1cc(C(=O)NC2CCCCC2C)c2ccccc2n1 (stereo not given) 1.8%, O=C1CCCN1CCC(=O)N1CCCC(Nc2ccc(F)c(F)c2)C1 (stereo not given) -39.2%, Clc1ccc(-n2ncc3c(N4CCCC4)ncnc32)cc1 39.9%, Cc1ccccc1CC(=O)NC1CCCc2ccccc21 (stereo not given) 58.1%, COc1cccc2c1Oc1ncccc1N(C(=O)CCC(=O)NCc1ccccc1)C2 -19.2%, O=C(Nc1nc(-c2ccccn2)cs1)c1ccc(Br)s1 32.1%, COc1ccc(-c2nc3c4ccccc4ccn3c2CN2CCCCC2)cc1OC -8.1%, Cc1sc2ncnc(Sc3ccccc3C(=O)Nc3ccc(Br)cc3)c2c1C 9.8%, Cc1sc2ncn(CC(=O)NCCCC(=O)N3CCCCC3)c(=O)c2c1C 12.4%, Cc1nnc2sc(-c3ccc(-c4ccc(Cl)c(C(F)(F)F)c4)o3)nn12 -9.3%, CCOC(=O)CSc1nc(-c2ccccc2)cc(C(F)(F)F)n1 -48.1%, Cc1ccc(CN(Cc2cc3cc(C)ccc3[nH]c2=O)C(=O)N2CCOCC2)cc1 -1.5%, O=C(C1=NN[C@@H]2C(=O)N(c3ccccc3C(F)(F)F)C(=O)[C@H]12)c1cnccn1 -13.1%, CCNC(=S)N/N=C(\C)c1ccc2ccccc2c1OC(F)F -20.3%, COCC(C)N1CCC(n2nccc2NC(=O)CCCc2ccccc2)CC1 (stereo not given) -1.8%, Cc1ccc(NC(=O)Cn2c(=O)cnc3ccccc32)cc1S(=O)(=O)N(C)C -22.2%, CC(=O)Nc1nnc(/C=C/c2cccc([N+](=O)[O-])c2)s1 46%, Cc1nc(SCC(=O)N2CCCc3ccccc32)c2oc3ccccc3c2n1 -0.3%, COc1cc(OC)cc(C(=O)O/N=C(\N)c2ccccn2)c1 -12.2%, Cc1ccc2c(c1)C1CN(C)CCC1N2C(=S)Nc1ccc(Cl)cc1Cl (stereo not given) 13%, Cc1cc(Br)ccc1OCCCCNCCO -40.2%, CCn1c(C)nc2cc(C(=O)NNC(=O)Nc3cccc(Cl)c3)ccc21 -5.3%, CC(C)(C)OC(=O)N1CCC(CC2CC(c3cccc(Br)c3)=NO2)(C(=O)NCC2CCCCC2)CC1 (stereo not given) -0.4%, CCC(=O)Nc1ccc(Cl)c(NC(=O)c2c(OC)cccc2OC)c1 7%, C/C(=N\NC(=O)c1c(Br)cnn1C)c1ccc(NC(=O)c2ccc(F)cc2)cc1 -45.8%, CC(C)(C)S(=O)(=O)/C(C#N)=C/c1sccc1C1OCCO1 -9.6%, O=[N+]([O-])c1ccc(Sc2nnnn2-c2ccccc2)c(Cl)c1 -1%, COc1ccc(NC(=O)CN(C)C(=O)c2ccc(-c3cccc(C(F)(F)F)c3)o2)cc1 -14.7%, CC1=NN(C(=O)c2ccc(Cn3nc(C)c([N+](=O)[O-])c3C)o2)C(O)(C(F)(F)F)C1 (stereo not given) -21.3%, NNC(=O)CSc1cccc2cccnc12 -24.8%, O=C(CN1C(=O)CC(c2ccccc2)Sc2ccccc21)NCC1CCCO1 (stereo not given) -33.1%, O=C(c1ccc(Cl)c(S(=O)(=O)N2CCCCCC2)c1)N1CCCC1 0.4%, Fc1ccc(-c2cnn3c(-c4ccncc4)ccnc23)cc1 -51.9%, COc1ccc2nc(N3C(=O)CNC3=S)sc2c1 -9.5%, COC(=O)c1cc(CNC(=O)c2ccc(N3CCCC3)c([N+](=O)[O-])c2)ccc1OC -43.2%, CCN(Cc1ccncc1)Cc1nc(CC2CC2)no1 -8.9%, O=C(CN(C(=O)c1ccccc1Cl)N1C(=O)C2C3C=CC(C3)C2C1=O)c1cccs1 (stereo not given) -17%, O=C(CNC(=O)c1ccc2c(c1)OCO2)N/N=C/c1cccc([N+](=O)[O-])c1 -59.4%, Cc1cc(=O)[nH]c(SC(C)C(=O)Nc2cccc3ccccc23)n1 (stereo not given) -23.2%, N#CC(C#N)=C1C=CC=CN1/C(=C\c1ccco1)C(=O)c1ccccc1 -25.3%, O=c1cc(NS(=O)(=O)c2ccccc2)nc(SCc2ccccc2Cl)[nH]1 -0.5%, CC1=Nc2cc(C(=O)NCCCOC(C)C)ccc2Sc2ccccc21 3.6%, O=[N+]([O-])c1ccc(Nc2ccccc2O)c2nonc12 -3.2%, COC(=O)c1ccc(NC(=O)NCCCl)cc1 -34.1%
